Bioassay records from PubChem BioAssay.
KCNQ2 enhance: enhances the rat KCNQ2 potassium channel. O88943. CHO-K1 KCNQ2, FluxOR thallium flux fluorescence; hits give high values. B-score at 10 µM. 310,000 tested, 0.54% active;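 active = fluorescence ratio B-score at least 3 SD of library B-scores, with initial fluorescence B-score within 3 of them, cut at about 5.3 in these data; same plate scores as AID 2156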;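 note: B-score of peak minus minimum over baseline fluorescence ratio after K+ and Tl+ stimulus; positive B-score means potentiation of KCNQ2 with more thallium influx and brighter signal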
KCNQ2 inh: blocks the rat KCNQ2 potassium channel; O88943; CHO-K1 KCNQ2, FluxOR thallium flux, 20 min; hits give low values; B-score at 10 µM; 310,000 tested, 1.1% active;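 active = fluorescence ratio B-score at most minus 3 library SDs, with starting brightness B-score within 2 library SDs, cut at about -5.5 in these data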
* hit, by the source's call; i = inactive; nt = not tested or not shown. An excerpt weighted towards active compounds, which were near 1.6% of everything screened.

SMILES	KCNQ2 enhance	KCNQ2 inh
Fc1cccc2sc(Nc3nc4cc5c(cc4s3)OCCO5)nc12	3.52	i
CCc1ccc(-c2nc(CN3CCC(C(=O)NCc4ccc(F)cc4)CC3)c(C)o2)cc1	nt	i
CCN(CC)C(=O)c1sc2nc(-c3cccs3)cc(-c3ccc(Cl)cc3)c2c1N	-6.86	-6.86*
CCOc1ccccc1/C=C/c1onc(C)c1S(=O)(=O)N1CCC(C(=O)N2CCCCCC2)CC1	0.49	i
Cc1cccc(NC(=O)CN2CCN(C(=O)C3CCCO3)CC2)c1C (stereo not given)	nt	i
O=C(NC(Cc1c[nH]c2ccccc12)C(=O)N/N=C/c1cccc2ccccc12)c1cccs1 (stereo not given)	-8.1	-8.1*
CCOC(=O)COc1c(Cl)cc(/C=C2\N=C(C)OC2=O)cc1OC	nt	i
CSc1cccc(NC(=S)N(CCC(C)C)C(C)c2ccncc2)c1 (stereo not given)	nt	i
O=C(Nc1c(Cl)cccc1Cl)C1CCN(C(=O)c2cccs2)CC1	1.58	i
Cc1oc2ccc(O)cc2c1C(=O)c1ccc(F)cc1	0.24	i
CCCCOc1ccc(C(=O)N/C(=C\c2cccc([N+](=O)[O-])c2)C(=O)OC(C)C)cc1	-6.05	-6.05*
Cn1cc(SCC(=O)N2CCOCC2)c2ccccc21	nt	i
CCSc1nc2c(c(-c3ccc(C)o3)c1C#N)CCCC2	nt	i
Cc1cc(-c2ccccc2)nc2cc(C(=O)N(Cc3ccccc3)Cc3ccccc3)nn12	-7.24	-7.24*
Cc1ccc(C(=O)NC2CC3CCCC(C2)N3C(=S)NCc2ccco2)cc1 (stereo not given)	nt	i
Cc1ccsc1C(=O)N1CCCC(N2CCN(c3cccc(Cl)c3)CC2)C1 (stereo not given)	-7.12	-7.12*
O=C(NCC1CCCN(C(=O)NCc2ccccc2)C1)c1ccc2c(c1)OCO2 (stereo not given)	0.17	i
Cc1ccc(Cc2cnc(N3C(=N)SC(C)C3=O)s2)cc1 (stereo not given)	0.46	i
Cc1ccc(CNc2nc(C)cs2)cc1	nt	i
CC1=NOC(=O)/C1=C/c1ccc(O)cc1	1.87	i
CC1CCCN(S(=O)(=O)c2ccc3[nH]c4c(c3c2)CCCC4)C1 (stereo not given)	nt	i
CC1CCC(C(C)C)C2=C1C(C#N)(C#N)C(C#N)(C#N)C(c1ccccc1)N2 (stereo not given)	-7.84	-7.84*
C=CCn1c(SCC(=O)Nc2ccc(C(=O)O)cc2)nnc1-c1cccnc1	nt	i
Clc1ccc(-c2nc(NCCCN3CCOCC3)c3ccccc3n2)cc1	-7.92	-7.92*
Cc1ccc(C(=O)COC(=O)C2C3C=CC(C3)C2C(=O)OCC(=O)c2ccc(C)c(C)c2)cc1C (stereo not given)	-7.48	-7.48*
SMILES	KCNQ2 enhance	KCNQ2 inh
COc1ccc(NC(=O)Cc2c(Sc3ccccc3)c3ccccc3n2C)cc1	-6.26	-6.26*
O=C(O)c1ccc(NC(=S)N2CCCCC2)cc1	0.58	i
CCOC(=O)c1c(-n2c(C)cc(C=O)c2C)sc2c1CCCC2	-6.12	-6.12*
Cc1nc(-c2ccc(S(=O)(=O)NCc3cccnc3)s2)cs1	2.01	i
c1ccc(CSc2nnc(-c3ccco3)n2Cc2ccco2)cc1	nt	i
COCCCNC(=O)c1cc(Nc2ccc(OC)cc2OC)nc2ccccc12	0.01	i
CC(C)CN(CC(C)C)S(=O)(=O)c1cc([N+](=O)[O-])ccc1N1CCCCCC1	-6.08	-6.08*
COc1cc(/C=C(\C#N)C(=O)N2CCOCC2)cc(Br)c1O	nt	i
Cc1ccc(NS(=O)(=O)c2ccc(OCC(=O)NCc3ccccn3)cc2)cc1	0.19	i
O=C(Nc1ccc(F)c(F)c1)c1ccc(F)c(S(=O)(=O)N2CCC3(CC2)OCCO3)c1	5.44*	i
COc1cccc(OCc2nnc(SCC(=O)NCc3ccco3)n2CCc2ccccc2)c1	-6.82	-6.82*
CC(C)OC(=O)CSc1nc2c(c(C3CC=CCC3)c1C#N)CCC2 (stereo not given)	-5.97	-5.97*
Cc1cc(/C=C(\C#N)C(=O)NCc2ccco2)c(C)n1-c1cccnc1	0.47	i
CCC(C(=O)NCc1ccc(F)cc1)N(Cc1cccs1)C(=O)c1snc(C(N)=O)c1N (stereo not given)	nt	i
Oc1ccc(C=Nc2ccc(N3CCOCC3)cc2)c(O)c1	nt	i
NS(=O)(=O)c1ccc(CCNCc2ccccc2OCc2ccc(F)cc2)cc1	0.56	i
Cc1ccc(S(=O)(=O)CC(=O)Nc2cccc(C)n2)cc1	nt	i
Cc1ccc2c(c1)N(C(=O)CCC(=O)NCc1cccc(Cl)c1)CC(C)O2 (stereo not given)	-5.69	-5.69*
Cc1cccc(/C=N/NC(=O)c2cc(Br)ccc2OCc2ccccc2)n1	-5.94	-5.94*
Cc1ccc(NC2=C(NC(=O)c3ccccc3)C(=O)c3ccccc3C2=O)cc1Cl	nt	i
Cc1ccc(C(=O)OCC(=O)N(CCc2ccccc2)Cc2ccccc2)cc1S(=O)(=O)N1CCOCC1	-6.04	-6.04*
C=C(C)c1cccc(C(C)(C)NC(=O)Nc2nnc(C(C)C)s2)c1	-7.84	-7.84*
COc1ccc(CC(=O)N/N=C(\C)c2cccc(NC(=O)C3CC3)c2)cc1	2.85	i
O=C(COc1ccccc1)NCCSCc1ccc(Cl)cc1	-6.57	-6.57*
COc1ccc(CNCc2ccco2)cc1OCc1ccccc1	0.49	i
SMILES	KCNQ2 enhance	KCNQ2 inh
O=C(Nc1ccc2c(c1)OCO2)C1CC(=O)N(c2cccc(Cl)c2)C1 (stereo not given)	nt	i
Cc1ccc2cc(CN(CC(C)C)S(=O)(=O)c3cccc4nonc34)c(=O)[nH]c2c1	nt	i
CCOC(=O)c1c(C)[nH]c(C(=O)OCC(=O)N(C)CC(=O)Nc2ccccc2Cl)c1C	0.21	i
O=C(Nc1cccc(F)c1)c1ccc(Cn2cc([N+](=O)[O-])cn2)o1	5.49*	i
COCc1cc(Sc2ccc(Br)cc2)nc(-c2ccccc2)n1	nt	i
COc1cccc(CNn2cnnc2)c1O	-5.64	-5.64*
CC(C)c1ccc(Oc2cccc(C(=O)/C(C#N)=C/N(C)C)c2)cc1	-6.2	-6.2*
Cc1cc(NC(=O)CC2Oc3ccccc3NC2=O)ccc1Br (stereo not given)	0.54	i
Clc1ccccc1N1CCN(Cc2c[nH]c3ccccc23)CC1	nt	i
COc1ccc(CNC(=S)NC2CCCC2)cc1	0.39	i
CCN(CC)C(=O)CSc1nc2ccccc2c(=O)n1CC	0.8	i
C/C(=N\Nc1cccc(Cl)c1)C1(C)N(O)C(C)(C)C(c2ccco2)=[N+]1[O-] (stereo not given)	-6.36	-6.36*
COc1ccc(/C=C2\Sc3ccc(C(=O)N4CCc5ccccc5C4)cc3N(C)C2=O)cc1	nt	i
COc1ccc(N(CC(=O)Nc2cccnc2)S(=O)(=O)c2ccccc2)cc1OC	nt	i
COc1cccc(NC(=O)N2CCC(NC(=O)C(Cc3ccccc3F)NC(C)=O)CC2)c1 (stereo not given)	0.76	i
Cc1ccc(CN2CCN(/N=C/c3ccc(C(F)(F)F)cc3)CC2)c(C)c1	nt	i
CS(=O)(=O)c1ccc2nc(NC(=O)c3ccco3)sc2c1	0.64	i
